NRP1-CendR mod = modulators of CendR peptide binding to human neuropilin-1; O14786; FAM-RPARPAR peptide binding to NRP-1, fluorescence polarization; inhibition, % at 25 µM; 360,000 tested, 0.85% active; AID 602438;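 active = inhibition or corrected inhibition above about 18%, plus a signal ratio from 0.5 to 1.5, limit read from the data, passing the limit was not always enough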
RAD54 branch = inhibitors of human RAD54 branch migration; Q92698; RAD54 Holliday junction branch migration, FAM/BHQ fluorescence; inhibition, % at 10.4 µM; 360,000 tested, 0.14% active; AID 602329;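 active = mean normalized replicate activity at least 40 and at least half of replicates scoring 40 or more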;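 note: inhibitors cause a drop in the FAM fluorescence signal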
Target sequence (Q92698 whole entry, looked up): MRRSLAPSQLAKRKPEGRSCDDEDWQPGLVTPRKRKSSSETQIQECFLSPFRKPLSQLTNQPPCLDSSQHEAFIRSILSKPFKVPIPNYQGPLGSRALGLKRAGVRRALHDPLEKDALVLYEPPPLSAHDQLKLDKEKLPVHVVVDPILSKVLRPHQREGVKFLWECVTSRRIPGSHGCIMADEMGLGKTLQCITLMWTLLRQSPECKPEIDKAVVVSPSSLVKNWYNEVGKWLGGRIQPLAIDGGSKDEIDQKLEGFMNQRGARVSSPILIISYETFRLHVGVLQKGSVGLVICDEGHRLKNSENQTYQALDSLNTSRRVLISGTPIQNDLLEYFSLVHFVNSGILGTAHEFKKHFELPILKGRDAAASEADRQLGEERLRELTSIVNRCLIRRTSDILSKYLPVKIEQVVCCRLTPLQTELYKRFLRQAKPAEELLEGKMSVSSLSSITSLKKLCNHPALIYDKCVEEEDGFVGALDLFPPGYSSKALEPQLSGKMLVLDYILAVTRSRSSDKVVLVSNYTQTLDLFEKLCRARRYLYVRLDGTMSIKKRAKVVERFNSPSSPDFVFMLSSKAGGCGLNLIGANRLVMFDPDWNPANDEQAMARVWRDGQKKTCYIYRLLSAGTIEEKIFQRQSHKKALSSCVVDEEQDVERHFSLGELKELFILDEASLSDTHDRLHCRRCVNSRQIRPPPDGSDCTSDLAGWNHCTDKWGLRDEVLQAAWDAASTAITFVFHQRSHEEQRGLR
miR-122 sensor = inhibitors of miR-122 in Huh7 cells | 340,000 tested, 0.3% active | activation (reporter increase), % at 12.5 µM | Huh7 miR-122 Renilla luciferase sensor, 48 h; neutral wells = 0, positive control = 100;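 active = mean replicate activation score at least 90 and every replicate individually at or above 90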;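 note: higher luciferase means less miR-122 activity so hits act as miR-122 inhibitors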
RAD52 inh = blocks human RAD52 DNA annealing; P43351; recombinant RAD52 DNA annealing, FRET fluorescence; inhibition, % at 18.7 µM; 360,000 tested, 0.46% active; AID 651710;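 active = every replicate showing at least 50% inhibition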
FID counter = displaces DNA intercalator in HCV helicase counter-screen. DNA fluorescent intercalator displacement, fluorescence. 290,000 tested, 0.17% active. inhibition, % at 7.9 µM; in the data active = inhibition above about 37%;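 note: higher means more ethidium bromide displaced from hairpin DNA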
Glyco luc inh = blocks N-linked glycosylation in D54 reporter cells; D54 ERlucT glycosylation luciferase reporter, 24 h; percent of 100 nM tunicamycin response; reporter increase, % at 12.5 µM; 360,000 tested, 0.23% active;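 active = mean luciferase reporter signal, scaled so untreated is 0 and the glycosylation-blocking control 100, at or above a set limit in every replicate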;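 note: luciferase carries N-glycosylation sites so blocking glycosylation raises the light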
Hits are given with their value; . = inactive; / = no result shown; [ ] = dose if it differs, or a comment. Shown are actives, neighbours in structure and some others; about 1.5% of the full set was active somewhere.

SMILES | NRP1-CendR mod | RAD54 branch | miR-122 sensor | RAD52 inh | FID counter | Glyco luc inh
COc1ccccc1CNc1nc(NCc2ccccc2F)c2sccc2n1 | . | . | . | / | / | .
C#Cc1ccc(NC(=O)C2(C)CCN2C(=O)c2ccccc2CCc2ccccc2)cc1 (configuration not stated) | . | . | . | . | / | .
Cc1c(C(=O)Nc2ccc3oc(-c4cccnc4)nc3c2)oc2ccccc12 | . | . | . | / | . | 29.8
COC(=O)c1ccc(N2CCOCC2)c(NC(=O)c2cccnc2)c1 | 26.4 | . | . | . | . | .
COc1cccc(C(=O)Nc2ccc3c(c2)C(=O)N(C)C[C@H](OC)[C@@H](C)CN(C)[C@@H](C)CO3)c1 | / | . | . | . | / | /
CC(CCc1ccccc1)NC(=O)CNC(=O)c1cccs1 (configuration not stated) | 28 | . | / | . | . | .
C=CC#CC[N+]1(CC#Cc2ccccc2)CCOCC1 | 20.6 | / | . | 74.3 | . | .
CCOC(=O)C(C(=O)NCc1ccc(F)cc1)c1ncc(C(F)(F)F)cc1Cl (configuration not stated) | 24.7 | . | . | / | . | .
NC1=C(Cl)C(=O)c2ccccc2C1=O | 26.9 | / | / | . | / | .
COc1ccc(NC(=O)N(C)C[C@@H]2Oc3cc(C#CCC(C)C)ccc3S(=O)(=O)N([C@H](C)CO)C[C@@H]2C)cc1 | / | . | . | . | / | /
CN(C)CCCN(C(=O)COc1ccccc1)c1nc2ccc(F)cc2s1 | . | / | / | . | . | .
C/C(=N\NC(=O)C1CCCC1)c1ccc(C(C)C)cc1 | 27 | . | . | . | . | .
O=C1c2ccccc2NC(c2cccnc2)N1c1ccccc1F (configuration not stated) | . | / | / | / | . | .
O=C(COc1ccc(S(=O)(=O)NC2CCCCC2)cc1)NC1CCCCC1 | . | . | . | / | . | .
COc1cccc(NC(=O)N[C@@H]2CC[C@H](CC(=O)N3CCN(C)CC3)O[C@H]2CO)c1 | / | . | / | . | / | /
N=c1c(C(=O)NCCc2ccccc2)cc2c(=O)n3ccccc3nc2n1CCCN1CCOCC1 | . | . | . | . | . | .
O=C(Nc1cccnc1)c1ccc(Cl)c(S(=O)(=O)N2CCCCCC2)c1 | . | . | / | . | . | .
Cc1nc(SCC(=O)NCC2CCCO2)c2c3c(sc2n1)CCCC3 (configuration not stated) | 30 | . | . | . | . | .
CCCN1C[C@@H](C)[C@H](OC)CN(C)C(=O)c2cc(NC(=O)c3ccccc3F)ccc2OC[C@@H]1C | / | . | . | . | / | /
CCC(=O)N1[C@H](CO)[C@H](c2ccccc2)[C@@H]1CN(CC)C(=O)c1cccc(F)c1 | / | . | 250[16.7 µM] | . | / | /
COc1ccc(CCn2c(C)cc3c(c2=O)C(c2ccncc2)C(C#N)=C(N)O3)cc1OC (configuration not stated) | 18.7 | . | . | / | . | .
C[C@H]1CN([C@@H](C)CO)C(=O)Cc2cc(NC(=O)CCCCCC(=O)Nc3ccccc3N)ccc2O[C@H]1CN(C)C(=O)Nc1cccc2ccccc12 | / | / | / | . | / | /
O=C(NC(=S)Nc1ccccc1N1CCCC1)c1ccco1 | 28 | . | . | . | . | .
C[C@@H]1CN([C@H](C)CO)C(=O)c2cc(NC(=O)Nc3ccc(C(F)(F)F)cc3)ccc2O[C@@H](C)CCCCO[C@H]1CN(C)Cc1ccc2c(c1)OCO2 | / | . | . | . | / | /
CC(C)(C)C(=O)C1=C(O)C(=O)N(Cc2ccccc2)C1c1ccccc1F (configuration not stated) | . | . | 238.7 | . | . | .
SMILES | NRP1-CendR mod | RAD54 branch | miR-122 sensor | RAD52 inh | FID counter | Glyco luc inh
COc1ccc(/C=C/C(=O)c2ccc(C(=O)/C=C/c3ccc(OC)c(OC)c3)cc2)cc1OC | . | . | . | . | . | .
COc1ccc(CNC(=O)CN2C(=O)CSc3ccc(S(=O)(=O)N4CCOCC4)cc32)cc1 | 33 | . | . | . | . | .
Cc1noc(C)c1S(=O)(=O)Nc1ccc2c(c1)C(=O)N([C@H](C)CO)C[C@H](C)[C@H](CN(C)C(=O)CCC(F)(F)F)OCCCC[C@@H](C)O2 | / | . | . | . | / | /
COc1ccccc1C#Cc1cnc2c(c1)C(=O)N([C@@H](C)CO)C[C@@H](C)[C@H](CN(C)C(=O)CC1CC1)O2 | / | . | . | . | / | /
CCOc1ccc(CNC(=O)CN2C(=O)CSc3ccc(S(=O)(=O)N4CCOCC4)cc32)cc1 | . | / | / | . | / | .
COc1cccc2c(=O)c3cccc(N)c3[nH]c12 | 32.8 | . | . | . | . | .
CC(=O)Nc1ccc(C(C)=NNC(=O)C2CCCC2)cc1 | . | . | . | . | / | .
COc1cc2c(c(OC)c1OC)-c1c(cc3c(c1OC)OCO3)C[C@H](C)[C@@](C)(O)C2 | . | . | . | . | / | .
OC[C@@H]1[C@@H](c2ccc(C#Cc3ccccc3F)cc2)[C@H]2CN(CC3CCOCC3)CCCCN12 | / | . | . | 53 | / | /
NC(=O)C(c1ccc(Cl)cc1Cl)c1ncc(C(F)(F)F)cc1Cl (configuration not stated) | 23 | . | . | / | . | .
COc1ccc(C2NC(=S)NC3=C2CCCC3=C2SCCS2)cc1 (configuration not stated) | . | . | . | . | . | 593
COC/C=C/C1=CC2=CC(=O)C(C)(OC(=O)c3cnc4ccccc4n3)C(=O)C2=CN1CCCCO (configuration not stated) | . | . | . | . | / | .
COc1ccccc1NS(=O)(=O)c1ccc(N/N=C/C=C/c2ccccc2[N+](=O)[O-])c([N+](=O)[O-])c1 | 28.8 | / | / | . | . | .
COC(=O)c1cc2c(C)nn(-c3ccccc3)c2s1 | 31 | . | . | / | . | .
CCNS(=O)(=O)c1cc(Br)ccc1OC | . | . | 248 | / | . | .
C[C@H](CO)N1C[C@H](C)[C@H](CN(C)C(=O)C2CCOCC2)Oc2ncc(C3=CCCCC3)cc2C1=O | / | . | . | . | / | /
CO[C@H]1CN(C)C(=O)c2cc(NC(=O)c3ccc(Oc4ccccc4)cc3)ccc2OC[C@H](C)NC[C@H]1C | / | . | / | 53 | / | /
Cc1ccc2ccccc2c1C(O)c1ncc(-c2ccccc2F)[nH]1 (configuration not stated) | . | . | 175 | . | / | .
CCOC(=O)CNc1ccc2c(c1)OCO2 | 34 | . | . | / | . | .
CCOc1cc(/C=N/n2cnnc2)ccc1OCC(=O)Nc1ccccc1OC | 20 | . | . | / | . | .
N#Cc1c(NCCN)nc(-c2ccco2)c2c1CCCC2 | . | / | . | / | . | 32.9
COc1ccc2c3c([nH]c2c1)[C@H](CO)N(C(=O)C1CCCCC1)CC31CCN(S(C)(=O)=O)CC1 | / | / | / | . | / | /
Cc1cc(S(=O)(=O)Nc2cc(C)c(O)c(C)c2)c(C)s1 | . | . | 196 | / | . | .
CCN1CCN(c2cc(C)c3cc(NC(=S)N4CCN(c5ccc(F)cc5)CC4)ccc3n2)CC1 | . | . | . | . | . | .
COc1cc(OC)cc(C2=Cc3ccc(OC)cc3C(CC(C)=O)N2c2ccc(C#CC3(N)CCCCC3)cc2)c1 (configuration not stated) | . | / | / | . | / | /

From PubChem BioAssay
